Bioassay records from PubChem BioAssay.
Hits are enriched below; roughly 19% of the tested compounds scored in any of these assays.
DT40 TDP1 no CPT – qHTS for Inhibitors of human tyrosyl-DNA phosphodiesterase 1 (TDP1): qHTS in cells in absence of CPT; 420,000 tested, 15% active; DT40 Tdp1-/- hTDP1 cells, no CPT, ATP luminescence, 48 h; Potency, µM (doses to about 46.2 µM), for the others: at the top dose activity change, negative = growth inhibition, actives largely listed as inhibitors; further: potency means the concentration at half of the fitted maximal effect; on the % scale 0 is the no-effect control and ±100 the full control effect; nearly all actives have a fitted effect of over 55% in size
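Readout: luminescence from CellTiter-Glo after 30 min in the dark at RT. Cells: DT40 Tdp1-/- with stable hTDP1, 400/well. Exposure: compounds alone, ≥48 hr, 37 °C.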
TDP1 block – inhibitors of human tyrosyl-DNA phosphodiesterase TDP1; Potency, µM (highest dose often 130 µM), for the others: top-dose activity change, negative = inhibition, hits mostly inhibitors; Q9NUW8; recombinant TDP1, AlphaScreen DNA substrate cleavage; 350,000 tested, 0.28% active; further: potency means the concentration at half of the fitted maximal effect; on the % scale 0 is the no-effect control and ±100 the full control effect; nearly all actives have a fitted effect of over 40% in size
Target sequence (Q9NUW8 whole entry, looked up): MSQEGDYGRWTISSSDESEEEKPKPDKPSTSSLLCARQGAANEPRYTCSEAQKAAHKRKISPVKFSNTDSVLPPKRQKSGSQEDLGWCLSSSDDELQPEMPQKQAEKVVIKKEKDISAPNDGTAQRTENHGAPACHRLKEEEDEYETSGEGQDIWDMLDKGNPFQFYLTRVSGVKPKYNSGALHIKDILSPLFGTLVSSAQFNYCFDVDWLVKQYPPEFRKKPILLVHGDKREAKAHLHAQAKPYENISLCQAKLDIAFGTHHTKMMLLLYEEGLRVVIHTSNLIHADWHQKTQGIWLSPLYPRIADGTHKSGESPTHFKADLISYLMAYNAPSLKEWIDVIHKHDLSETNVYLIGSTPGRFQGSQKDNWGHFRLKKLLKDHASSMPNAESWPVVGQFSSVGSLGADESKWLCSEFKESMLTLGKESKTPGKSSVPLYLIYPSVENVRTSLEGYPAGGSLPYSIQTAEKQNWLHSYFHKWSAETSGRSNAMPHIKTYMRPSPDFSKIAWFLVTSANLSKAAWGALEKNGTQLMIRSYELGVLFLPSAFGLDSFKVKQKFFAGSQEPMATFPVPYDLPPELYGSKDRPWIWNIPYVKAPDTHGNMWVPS
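Enzyme-compound mixtures sat 15 min at room temperature, followed by a 5 min reaction with 15 nM final substrate and 10 min with AlphaScreen beads. Recombinant human Tdp1 was used at 1 nM final.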
IL1B secr inh – blocks inflammasome-driven IL-1 beta release | THP-1 LPS/ATP IL-1B secretion, AlphaLISA, 16 h; stronger effect = lower value | activity change, % at 57.5 µM | 360,000 tested, 4.7% active; in the data active means activity change below about -50%; inconclusive means mostly about -30% to -49%; further: on the % scale 0 is the no-effect control and ±100 the full control effect
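Secreted IL-1B measured by AlphaLISA bead assay after 16 h compound exposure of THP-1 cells; compounds (final up to 57.5 uM) added 1 h before LPS (250 ng/mL) and ATP (1.25 mM) stimulation; lower signal means less secretion.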
HepG2 tox – counter-screen for TGF-b inhibitors: cytotoxicity in HepG2 cells; 410,000 tested, 0.76% active; Potency, µM (top dose mostly 46.1 µM), without a hit: at the top dose activity change, negative = cytotoxicity, actives largely listed as cytotoxic; HepG2 CAGA-GFP viability, ATP luminescence, 18 h; further: potency means the concentration at half of the fitted maximal effect
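CellTiter-Glo luminescence gave cytotoxicity after 18 hours at 37 degrees C. The cells were HepG2 CAGA-GFP in 1% FBS DMEM, stimulated with 500 pg/mL TGF-beta after compound addition. %Activity was normalised to no-cell wells (complete cell-killing) and DMSO (no toxicity), and curves were fitted and classified.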
TGFb inhibitor – blocks TGF-b signaling. HepG2 CAGA-GFP TGF-b/SMAD3 reporter, GFP fluorescence, 18 h; TGF-beta stimulated, 500 pg/mL final. 410,000 tested, 1.2% active. Potency, µM (titrated, usually from 46.1 µM), inactives show at the highest dose activity, negative = inhibition, hits mostly inhibitors; further: potency means the concentration at half of the fitted maximal effect; on the % scale 0 is the no-effect control and ±100 the full control effect; nearly all actives have a fitted effect of over 65% in size
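Cell-based qHTS in HEPG2 carrying a CAGA-GFP Smad reporter; compounds added before 500 pg/mL final TGF-beta, 18 h incubation at 37 degrees C, GFP fluorescence quantified per cell by imaging cytometry.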
TDP1 cell CPT – growth inhibition of DT40 Tdp1-/-;hTDP1 cells with camptothecin (screen for TDP1 inhibitors); chicken DT40 Tdp1-/-;hTDP1 cells + 20 nM CPT, ATP luminescence, 48 h; Potency, µM (doses to about 46.2 µM), without a hit: at the highest dose activity change, negative = growth inhibition, most hits filed as inhibitors; 420,000 tested, 12% active; AID 686979; further: potency means the concentration at half of the fitted maximal effect; on the % scale 0 is the no-effect control and ±100 the full control effect; nearly all actives have a fitted effect of over 55% in size
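Chicken DT40 Tdp1-/- cells complemented with human TDP1, 400 cells/well, exposed to compounds plus 20 nM camptothecin for at least 48 h at 37 C; viability read as ATP content by CellTiter-Glo luminescence.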
Numbers without * were called inactive; ? = inconclusive; . = no result shown; [ ] = dose if it differs, or a comment. Unless noted, the call rests on the fitted dose curve; in most records, active means well fitted curve in the direction sought with a large enough effect; inconclusive means small, poorly fitted or top-dose-only effect, or another doubt; inactive means no such curve, though single readings can be large; an effect the other way counts as inactive or inconclusive.

SMILES | DT40 TDP1 no CPT | TDP1 block | IL1B secr inh | HepG2 tox | TGFb inhibitor | TDP1 cell CPT
COc1ccc(C(=O)CC(SCC(NC(C)=O)C(=O)O)c2ccc(Cl)cc2)cc1OC (centres undefined) | ? | . | -88.1* | -52.7% | ? | 14.6µM*
COc1ccc(/C=C/c2c([N+](=O)[O-])c(=O)n(C)c(=O)n2C)cc1 | -2.9% | 0.0% | -12.5 | -3.4% | -1.4% | -0.2%
CCc1nc2ccc(C(=O)Nc3ccc4c(c3)OCC(=O)N4)cn2c1N(CC)Cc1cccc(Br)c1 | -77.7% | . | 0.0 | -18.9% | ? | 18.4µM*
CCN(CC)CC(=O)Nc1sc2c(c1C(=O)c1ccccc1OC)CCC2 | 14.6µM* | -5.1% | -53.4* | -21.6% | ? | 16.4µM*
COc1ccc(CN2C(=O)c3ccccc3C2c2nnnn2-c2ccc3c(c2)OCCO3)cc1 (centres undefined) | 16.4µM* | . | -18.6 | . | . | ?
CN(C)/C=C1\C(=O)ON=C1c1ccccc1 | -8.9% | 0.5% | 0.0 | 1.2% | -5.2% | 16.0%
O=C(CN1CCN(c2ccc(Cl)cc2)CC1)Nc1ccc(Cl)c(C(F)(F)F)c1 | 16.4µM* | 3.8% | . | -40.2% | 10µM* | ?
CCOC(=O)c1c(NC(C)=O)sc2c(O)c(CN3CCN(CC)CC3)ccc12 | -16.5% | 4.7% | -62.7* | 11.2µM* | ? | ?
COc1cccc(NC(=O)CSC2=Nc3ccccc3C3=NC(CC(=O)NCc4ccc5c(c4)OCO5)C(=O)N23)c1 (centres undefined) | ? | 2.5% | . | -79.9% | ? | ?
CN(C(=O)c1ccc(OCC=C(c2ccccc2)c2ccccc2)cc1)c1ccccc1I | . | 7.9% | . | -13.7% | -21.9% | .
CCOc1ccc(C(c2c(O)cc(C)n(CCOC)c2=O)N2CCN(c3ccccc3F)CC2)cc1 (centres undefined) | -29.8% | 2.7% | . | 0.2% | -5.4% | -17.7%
COc1ccc(OCC(=O)Nc2cccc(-c3nc4ccccc4[nH]3)c2)cc1 | ? | 5.1% | ? | -38.4% | -16.5% | 14.6µM*
COc1ccccc1OCCNC(=O)C(=O)c1c[nH]c2ccccc12 | -16.0% | . | 11.0 | -24.0% | 0.9% | -21.9%
Cc1ccc(Cn2c(=O)n(Cc3ccco3)c(=O)c3oc4ccccc4c32)cc1 | -9.6% | -2.6% | . | -13.5% | -32.2% | -6.1%
CCOc1cc(C=O)cc(Br)c1OCC(N)=O | 5.17µM* | -3.1% | 32.1 | 16.2% | 23.2% | 5.8µM*
COc1ccccc1NC(=O)CSc1nnnn1-c1ccccc1F | 20.3% | . | -25.6 | 3.6% | 9.3% | 7.0%
CC1CCN(S(=O)(=O)c2ccc3[nH]cc(C(=O)NCc4ccc(F)cc4)c(=O)c3c2)CC1 | -12.1% | 4.7% | . | -21.9% | 0.4% | -1.6%
Cc1cccc(NC(=O)c2nc[nH]c2C(=O)NCCCCCNC(=O)OC(C)(C)C)c1 | 16.4µM* | 1.0% | -74.9* | -71.4% | ? | 14.6µM*
C/C(=N\NC(=O)CN1CCN(c2ccc(F)cc2)CC1)c1ccco1 | 1.5% | . | -0.5 | -4.0% | 11.6% | 5.3%
COC(=O)[C@H]1C[C@@]2(O)CN(S(=O)(=O)c3ccc(C)cc3)C[C@@]2(OC(=O)NCc2ccco2)C[C@H]1C(=O)OC | -22.4% | . | -21.5 | 5.5% | 4.5% | -16.7%
Cc1c(NC(=O)c2ccc(Cl)cc2)cc(C(C)C)c(O)c1S(=O)(=O)c1ccc(Cl)cc1 | ? | 1.9% | . | 1.4% | -25.4% | ?
O=C(CSCc1ccccc1)N1CCN(S(=O)(=O)c2cccc(F)c2)CC1 | -23.5% | 0.0% | 8.3 | 2.5% | -37.3% | -0.2%
O=C(CC1(O)C(=O)N(Cc2ccccc2Cl)c2ccccc21)c1ccco1 (centres undefined) | 3.66µM* | 0.0% | 34.7 | -20.5% | -19.7% | 3.26µM*
Cc1ccc(S(=O)(=O)N2CCN(C(=O)C3CCCC3)CC2)cc1C | ? | . | 32.8 | -0.7% | 2.6% | ?
Cc1ccccc1-c1nc(CS(=O)(=O)CC(=O)NCc2ccco2)c(C)o1 | 17.2% | 8.9% | -1.4 | -5.2% | -11.6% | -17.4%
SMILES | DT40 TDP1 no CPT | TDP1 block | IL1B secr inh | HepG2 tox | TGFb inhibitor | TDP1 cell CPT
CCCCC[C@H](O)/C=C/C=C\C/C=C\C=C\[C@@H](O)CCCC(=O)O | . | 4.4% | . | . | . | .
COc1cc(OC)c(OC)cc1/C=C/c1cc[n+](C)c2ccccc12 | 2µM* | . | . | -0.5% | -4.6% | 3.98µM*
CCc1ccc(-c2csc3[n+]2CCN3C(C)=O)cc1 | 25.9µM* | 6.8% | -9.1 | -37.2% | 25.9% | ?
CSc1ccc(S(=O)(=O)N2CCC(C(=O)NCc3ccccn3)CC2)cc1 | -1.8% | 6.6% | -15.3 | 5.9% | -23.9% | -4.0%
CC(=O)NC1CCCC1C#N (centres undefined) | -6.4% | . | . | 0.9% | -4.7% | -3.0%
CCc1nc2ccc(C(=O)Nc3cccc(NS(C)(=O)=O)c3)cn2c1N(CC)Cc1cccc(Br)c1 | 16.4µM* | . | -70.4* | -72.8% | ? | ?
C=C1CC2C3CCC4=CC(=O)C=C[C@]4(C)[C@@]3(F)[C@@H](O)C[C@]2(C)[C@@]1(O)C(=O)COC(C)=O (some centres undefined) | -18.2% | . | . | . | . | -0.5%
CC(C)CC(=O)Nc1ccccc1N1CCCC1 | -0.3% | 0.0% | -1.3 | 7.3% | -6.7% | -18.2%
Cn1cccc1C1C=C(c2ccc(C(C)(C)C)cc2)Nc2ncnn21 (centres undefined) | 23.1µM* | . | -15.8 | -40.9% | -7.1% | ?
CC(=O)Nc1ccc(S(=O)(=O)NCCC(=O)OCc2csc(CC(=O)Nc3ccccc3C)n2)cc1 | ? | 0.3% | 37.2 | 1.8% | -38.6% | -4.2%
COc1ccc(C(=O)COC(=O)CCNS(=O)(=O)c2ccccc2)c(OC)c1 | -2.9% | 2.7%[0.505 µM] | 18.0 | 3.3% | -0.2% | 13.4%
Nc1sccc1C(=O)N1CCN(c2ccccc2)CC1 | 16.4µM* | . | -7.2 | . | . | 18.4µM*
CCCCc1ccc(NC(=O)Nc2cnccn2)cc1 | 23.1µM* | 2.4% | 15.0 | 0.1% | -16.2% | 14.6µM*
N#C/C(C(N)=O)=c1/ccc2c(c1)N1C3=C(CCCC3)CC3CCCCC31N=2 (centres undefined) | 13µM* | 10.8% | -101.8* | -87.2% | ? | 14.6µM*
C[C@H]1C(=O)N(S(=O)(=O)c2ccc([N+](=O)[O-])cc2)[C@H]1c1ccc(F)cc1 | . | 7.9% | . | 4.6% | 0.7% | .
Cc1ccccc1-n1c(C)cc(/C=C(\C#N)C(=O)NCC2CCCO2)c1C (centres undefined) | 11.6µM* | 0.6% | -9.5 | -23.5% | -29.6% | ?
CC(NC(=O)c1c2c(nc3ccccc13)C(=O)N(C1CCCCC1)C2)c1ccccc1 (centres undefined) | 18.4µM* | 11.0% | . | -15.9% | 25.2% | 16.4µM*
